From the supplement of paper PMC11732987, “Enantioselective OTUD7B fragment discovery through chemoproteomics screening and high-throughput optimisation” (Communications Chemistry, 2025)

Key:
Experiment in all cases: log2 ratio of Biotin-Ahx-Ub-VS probe labelling (fragment/DMSO); higher = less target engagement (more negative = stronger competition), active = hit call of the paper (q ≤ 0.05, log2 ratio ≤ -1)
Conditions in all cases: compound concentration: 200 uM; treatment time: 3 h
USP19 = target: T1, USP19 (UniProt O94966)
T1 sequence (whole entry): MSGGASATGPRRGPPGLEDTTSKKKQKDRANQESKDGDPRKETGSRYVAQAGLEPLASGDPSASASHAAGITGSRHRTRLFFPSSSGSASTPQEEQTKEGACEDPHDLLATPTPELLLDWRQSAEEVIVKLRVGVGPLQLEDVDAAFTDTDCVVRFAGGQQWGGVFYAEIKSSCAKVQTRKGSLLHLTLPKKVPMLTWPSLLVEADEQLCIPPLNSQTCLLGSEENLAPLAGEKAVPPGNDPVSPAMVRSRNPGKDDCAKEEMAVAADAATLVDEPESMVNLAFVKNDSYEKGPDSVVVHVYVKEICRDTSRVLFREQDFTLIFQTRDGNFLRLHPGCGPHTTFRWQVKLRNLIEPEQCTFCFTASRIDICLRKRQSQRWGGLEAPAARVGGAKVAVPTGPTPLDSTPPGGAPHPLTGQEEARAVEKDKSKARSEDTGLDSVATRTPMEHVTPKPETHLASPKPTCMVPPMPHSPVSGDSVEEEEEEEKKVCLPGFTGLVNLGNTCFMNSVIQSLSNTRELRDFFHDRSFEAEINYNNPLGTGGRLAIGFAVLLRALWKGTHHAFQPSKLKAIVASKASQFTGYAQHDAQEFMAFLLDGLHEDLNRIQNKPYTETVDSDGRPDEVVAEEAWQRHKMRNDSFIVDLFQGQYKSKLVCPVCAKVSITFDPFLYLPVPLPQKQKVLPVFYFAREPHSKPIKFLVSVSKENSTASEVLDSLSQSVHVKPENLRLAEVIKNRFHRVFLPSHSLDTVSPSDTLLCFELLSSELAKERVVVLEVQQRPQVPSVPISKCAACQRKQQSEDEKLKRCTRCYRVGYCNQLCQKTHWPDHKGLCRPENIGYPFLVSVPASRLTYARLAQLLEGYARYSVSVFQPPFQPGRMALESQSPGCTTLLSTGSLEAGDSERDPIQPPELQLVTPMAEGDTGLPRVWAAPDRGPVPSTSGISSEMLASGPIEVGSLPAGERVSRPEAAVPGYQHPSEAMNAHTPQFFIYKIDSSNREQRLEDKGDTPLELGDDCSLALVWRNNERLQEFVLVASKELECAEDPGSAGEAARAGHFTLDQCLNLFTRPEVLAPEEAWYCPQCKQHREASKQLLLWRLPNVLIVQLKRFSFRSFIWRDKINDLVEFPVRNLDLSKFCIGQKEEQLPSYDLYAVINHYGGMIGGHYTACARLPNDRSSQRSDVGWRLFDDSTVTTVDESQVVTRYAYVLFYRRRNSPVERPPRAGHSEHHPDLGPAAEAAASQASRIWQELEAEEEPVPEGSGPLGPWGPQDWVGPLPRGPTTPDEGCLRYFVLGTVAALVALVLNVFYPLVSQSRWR
In short: (§1)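 Fragment (200 µM) or vehicle was incubated for 3 h with triplicate HEK293T lysate samples of 495 µg, which were then treated with Biotin-Ahx-Ub-VS at 0.5 µM final for 1 h. Labelled DUBs were enriched on NeutrAvidin, digested with LysC and trypsin, and analysed by diaPASEF LC-MS/MS. Values are average log2 fragment/vehicle ratios from an unpaired t-test on global-median-normalised Spectronaut label-free quantities, using proteins with ≥2 unique peptides.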

USP24 = USP24 (UniProt Q9UPU5)
Chain of USP24 (Q9UPU5 whole entry): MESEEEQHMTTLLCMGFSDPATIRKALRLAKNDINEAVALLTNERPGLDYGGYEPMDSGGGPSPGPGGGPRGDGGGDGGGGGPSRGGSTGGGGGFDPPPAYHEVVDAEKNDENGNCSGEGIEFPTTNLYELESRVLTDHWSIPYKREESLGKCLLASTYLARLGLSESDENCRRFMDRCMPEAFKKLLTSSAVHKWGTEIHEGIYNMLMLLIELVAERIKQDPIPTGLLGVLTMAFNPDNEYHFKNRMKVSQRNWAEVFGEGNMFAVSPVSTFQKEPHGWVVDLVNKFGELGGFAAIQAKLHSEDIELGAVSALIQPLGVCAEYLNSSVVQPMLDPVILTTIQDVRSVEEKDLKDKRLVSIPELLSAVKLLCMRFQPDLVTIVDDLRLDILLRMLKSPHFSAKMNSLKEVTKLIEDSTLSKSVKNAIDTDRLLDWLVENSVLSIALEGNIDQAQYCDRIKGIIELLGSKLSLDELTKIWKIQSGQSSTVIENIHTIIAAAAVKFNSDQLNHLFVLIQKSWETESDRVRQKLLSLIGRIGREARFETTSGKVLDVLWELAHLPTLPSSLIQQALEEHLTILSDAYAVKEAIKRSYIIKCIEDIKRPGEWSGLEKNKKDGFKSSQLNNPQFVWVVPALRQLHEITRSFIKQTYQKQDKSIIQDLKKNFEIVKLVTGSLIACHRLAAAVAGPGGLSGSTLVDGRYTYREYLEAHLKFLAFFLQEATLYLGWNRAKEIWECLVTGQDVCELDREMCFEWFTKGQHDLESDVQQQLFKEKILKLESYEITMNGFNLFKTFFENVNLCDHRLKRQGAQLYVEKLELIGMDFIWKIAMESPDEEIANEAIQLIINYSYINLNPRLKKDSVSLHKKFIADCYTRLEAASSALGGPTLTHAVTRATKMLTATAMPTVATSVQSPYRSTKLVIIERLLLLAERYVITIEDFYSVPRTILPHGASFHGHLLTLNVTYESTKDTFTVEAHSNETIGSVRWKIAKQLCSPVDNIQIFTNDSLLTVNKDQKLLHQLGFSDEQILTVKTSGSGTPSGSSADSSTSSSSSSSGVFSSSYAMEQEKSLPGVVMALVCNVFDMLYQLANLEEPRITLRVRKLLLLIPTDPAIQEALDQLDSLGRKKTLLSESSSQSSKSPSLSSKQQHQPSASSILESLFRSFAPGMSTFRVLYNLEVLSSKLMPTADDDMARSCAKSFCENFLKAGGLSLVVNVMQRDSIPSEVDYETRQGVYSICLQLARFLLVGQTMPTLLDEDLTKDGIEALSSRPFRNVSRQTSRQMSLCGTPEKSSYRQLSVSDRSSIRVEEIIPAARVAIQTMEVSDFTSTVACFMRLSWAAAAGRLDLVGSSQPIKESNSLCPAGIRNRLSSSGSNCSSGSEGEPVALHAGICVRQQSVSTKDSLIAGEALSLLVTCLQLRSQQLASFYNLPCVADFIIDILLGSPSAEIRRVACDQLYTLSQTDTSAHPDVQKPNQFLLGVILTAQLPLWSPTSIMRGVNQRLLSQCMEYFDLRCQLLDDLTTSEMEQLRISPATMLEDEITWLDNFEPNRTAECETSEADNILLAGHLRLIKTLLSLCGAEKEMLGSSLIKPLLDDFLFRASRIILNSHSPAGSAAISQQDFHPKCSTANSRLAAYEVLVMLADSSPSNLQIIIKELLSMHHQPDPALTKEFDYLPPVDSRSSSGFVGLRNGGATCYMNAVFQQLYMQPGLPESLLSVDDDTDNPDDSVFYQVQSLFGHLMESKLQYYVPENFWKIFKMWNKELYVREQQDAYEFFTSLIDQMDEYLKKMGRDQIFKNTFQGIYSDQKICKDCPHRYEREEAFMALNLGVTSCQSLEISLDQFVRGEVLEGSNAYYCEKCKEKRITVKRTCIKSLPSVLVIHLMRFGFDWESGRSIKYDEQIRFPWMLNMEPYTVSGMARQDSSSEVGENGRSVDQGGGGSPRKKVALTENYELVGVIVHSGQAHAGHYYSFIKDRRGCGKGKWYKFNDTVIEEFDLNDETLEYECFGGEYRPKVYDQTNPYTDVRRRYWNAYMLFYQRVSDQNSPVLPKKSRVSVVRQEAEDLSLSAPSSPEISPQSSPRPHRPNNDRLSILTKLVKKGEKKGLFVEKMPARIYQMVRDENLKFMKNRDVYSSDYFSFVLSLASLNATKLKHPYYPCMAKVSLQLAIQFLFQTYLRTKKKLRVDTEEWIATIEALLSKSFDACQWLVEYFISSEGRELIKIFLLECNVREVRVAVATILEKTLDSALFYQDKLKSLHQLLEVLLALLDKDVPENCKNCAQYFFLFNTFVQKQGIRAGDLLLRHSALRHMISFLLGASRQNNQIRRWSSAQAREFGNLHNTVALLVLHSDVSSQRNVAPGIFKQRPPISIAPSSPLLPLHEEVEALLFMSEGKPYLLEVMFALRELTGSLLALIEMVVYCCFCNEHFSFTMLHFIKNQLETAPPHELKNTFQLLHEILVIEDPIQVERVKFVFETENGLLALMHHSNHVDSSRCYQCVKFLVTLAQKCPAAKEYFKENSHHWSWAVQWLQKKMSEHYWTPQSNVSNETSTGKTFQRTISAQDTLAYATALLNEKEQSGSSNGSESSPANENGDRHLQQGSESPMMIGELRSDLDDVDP
In short: as §1

USP25 = target: T2, USP25 (UniProt Q9UHP3)
T2 sequence (whole entry): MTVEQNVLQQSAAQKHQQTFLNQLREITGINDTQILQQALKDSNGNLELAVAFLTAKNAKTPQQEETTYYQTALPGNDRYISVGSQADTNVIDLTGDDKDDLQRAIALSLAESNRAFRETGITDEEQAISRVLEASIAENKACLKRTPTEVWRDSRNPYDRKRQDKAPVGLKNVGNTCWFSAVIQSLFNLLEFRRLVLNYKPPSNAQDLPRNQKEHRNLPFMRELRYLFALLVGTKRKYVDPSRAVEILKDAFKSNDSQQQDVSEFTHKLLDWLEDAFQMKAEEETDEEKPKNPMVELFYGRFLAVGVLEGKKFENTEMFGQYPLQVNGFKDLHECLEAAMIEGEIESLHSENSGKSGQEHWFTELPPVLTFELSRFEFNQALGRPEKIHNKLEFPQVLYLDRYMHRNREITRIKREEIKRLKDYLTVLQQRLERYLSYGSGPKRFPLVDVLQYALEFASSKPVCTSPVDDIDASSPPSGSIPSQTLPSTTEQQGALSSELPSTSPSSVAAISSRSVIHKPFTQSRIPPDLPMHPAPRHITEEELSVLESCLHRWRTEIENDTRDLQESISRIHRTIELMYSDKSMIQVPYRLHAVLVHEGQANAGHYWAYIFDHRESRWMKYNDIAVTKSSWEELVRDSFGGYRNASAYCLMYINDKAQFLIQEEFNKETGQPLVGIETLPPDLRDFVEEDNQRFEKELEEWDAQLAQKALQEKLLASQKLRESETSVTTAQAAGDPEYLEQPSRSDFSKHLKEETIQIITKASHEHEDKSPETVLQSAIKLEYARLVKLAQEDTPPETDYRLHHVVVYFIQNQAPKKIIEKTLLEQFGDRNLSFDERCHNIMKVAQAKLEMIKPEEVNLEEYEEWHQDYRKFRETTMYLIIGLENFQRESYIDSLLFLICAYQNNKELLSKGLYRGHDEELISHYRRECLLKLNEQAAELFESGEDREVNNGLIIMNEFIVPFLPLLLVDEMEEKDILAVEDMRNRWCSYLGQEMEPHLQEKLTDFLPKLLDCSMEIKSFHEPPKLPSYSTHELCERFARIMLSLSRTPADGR
In short: as §1

USP28 = target: T3, USP28 (UniProt Q96RU2)
T3 sequence (whole entry): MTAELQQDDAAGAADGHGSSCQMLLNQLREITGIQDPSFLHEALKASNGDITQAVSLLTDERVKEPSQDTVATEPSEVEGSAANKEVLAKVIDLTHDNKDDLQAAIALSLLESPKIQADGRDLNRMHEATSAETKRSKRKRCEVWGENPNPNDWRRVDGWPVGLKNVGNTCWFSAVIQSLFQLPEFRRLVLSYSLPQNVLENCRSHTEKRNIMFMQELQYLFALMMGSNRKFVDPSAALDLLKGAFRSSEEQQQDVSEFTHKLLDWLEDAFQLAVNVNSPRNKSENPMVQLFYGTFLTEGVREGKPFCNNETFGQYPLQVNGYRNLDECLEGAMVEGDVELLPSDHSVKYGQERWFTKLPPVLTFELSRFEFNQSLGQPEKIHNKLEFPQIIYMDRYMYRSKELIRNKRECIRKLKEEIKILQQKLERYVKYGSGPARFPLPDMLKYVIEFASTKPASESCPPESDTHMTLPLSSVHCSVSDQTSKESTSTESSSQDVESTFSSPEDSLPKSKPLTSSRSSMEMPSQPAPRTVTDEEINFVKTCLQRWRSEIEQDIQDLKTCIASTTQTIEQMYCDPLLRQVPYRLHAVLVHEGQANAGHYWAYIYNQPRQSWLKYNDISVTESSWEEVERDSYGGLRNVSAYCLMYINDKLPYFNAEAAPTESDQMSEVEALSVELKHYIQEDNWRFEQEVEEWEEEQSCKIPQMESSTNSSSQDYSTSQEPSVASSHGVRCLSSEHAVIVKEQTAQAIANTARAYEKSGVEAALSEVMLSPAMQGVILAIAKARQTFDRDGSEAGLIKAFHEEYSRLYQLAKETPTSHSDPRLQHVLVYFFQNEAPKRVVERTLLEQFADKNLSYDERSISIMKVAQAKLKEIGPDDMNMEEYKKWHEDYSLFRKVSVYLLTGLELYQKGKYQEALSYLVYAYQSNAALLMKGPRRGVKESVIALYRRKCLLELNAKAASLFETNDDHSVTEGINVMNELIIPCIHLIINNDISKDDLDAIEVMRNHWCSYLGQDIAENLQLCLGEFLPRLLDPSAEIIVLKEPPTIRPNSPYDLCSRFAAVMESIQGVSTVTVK
In short: as §1

Measured: log2 ratio of Biotin-Ahx-Ub-VS probe labelling

C[C@@H](NC(=O)CCl)c1cccc(C#N)c1
inactive: USP19 -0.157 | USP24 -0.254 | USP25 -0.569 | USP28 -0.723
